{
  "source": "the antibiotic and cytotoxicity screens of Wong et al. (2023)",
  "note": "In all, about 39,000 compounds went through this assay and about 3,300 (8.5%) were called active. What follows is part of a selection rich in actives, with near analogues and random picks from the rest.",
  "data": [
    {"system": "HepG2", "test": "cytotoxicity call (relative viability < 0.9)", "conditions": "10 µM", "values": [
      {"smiles": "CC(C)N1C[C@H](C)[C@@H](CN(C)Cc2ccc(Oc3ccccc3)cc2)Oc2c(NC(=O)c3ccccn3)cccc2C1=O", "cytotoxicity call": "inactive"},
      {"smiles": "C[C@H](CO)N1C[C@H](C)[C@@H](CN(C)Cc2cccc3c2OCCCO3)OCc2cnnn2CCCC1=O", "cytotoxicity call": "inactive"},
      {"smiles": "O=C(O)[C@H]1Cc2ccccc2CN1", "cytotoxicity call": "inactive"},
      {"smiles": "C[C@@H]1CN([C@@H](C)CO)C(=O)c2cccc(NC(=O)Nc3ccc(C(F)(F)F)cc3)c2O[C@H]1CN(C)C(=O)Nc1ccc2c(c1)OCO2", "cytotoxicity call": "inactive"},
      {"smiles": "O=C1CN(S(=O)(=O)Cc2ccccc2)C[C@H]2[C@H](c3ccc(C#Cc4cccc(F)c4)cc3)[C@@H](CO)N12", "cytotoxicity call": "active"},
      {"smiles": "CC1OC1P(=O)([O-])[O-].[Ca+2]", "note": "(centres undefined)", "cytotoxicity call": "inactive"},
      {"smiles": "NCc1ccc(S(=O)(=O)O)cc1", "cytotoxicity call": "inactive"},
      {"smiles": "C[C@@H]1CCCCO[C@@H](CN(C)S(=O)(=O)c2ccc(Cl)cc2)[C@@H](C)CN([C@@H](C)CO)C(=O)c2cc(NC(=O)C3CCCCC3)ccc2O1", "cytotoxicity call": "inactive"},
      {"smiles": "O=C(C[C@H]1CC[C@H]2[C@@H](COC[C@@H](O)CN2S(=O)(=O)c2ccc(Cl)cc2)O1)N[C@@H]1CCN(Cc2ccccc2)C1", "cytotoxicity call": "active"},
      {"smiles": "C[C@H]1CN([C@@H](C)CO)C(=O)c2cc(C#CCN(C)C)cnc2O[C@H]1CN(C)C(=O)c1ccc2c(c1)OCO2", "cytotoxicity call": "inactive"},
      {"smiles": "CO[C@@H]1CN(C)C(=O)c2cc(NS(=O)(=O)c3ccccc3)ccc2OC[C@H](C)N(C(=O)NC(C)C)C[C@H]1C", "cytotoxicity call": "inactive"},
      {"smiles": "C[C@@H]1CN([C@H](C)CO)C(=O)c2cc(NC(=O)Cn3cnnn3)ccc2O[C@H]1CN(C)Cc1ccc(Cl)c(Cl)c1", "cytotoxicity call": "inactive"},
      {"smiles": "O=C(O[C@@H]1O[C@H]2COC(=O)c3cc(O)c(O)c(O)c3-c3c(cc(O)c(O)c3O)C(=O)O[C@@H]([C@H]1O)[C@@H]2O)c1cc(O)c(O)c(O)c1", "cytotoxicity call": "inactive"},
      {"smiles": "C[C@@H]1CN([C@@H](C)CO)C(=O)c2cccc(NC(=O)Nc3ccc4c(c3)OCO4)c2O[C@H]1CN(C)Cc1ccc(C(F)(F)F)cc1", "cytotoxicity call": "active"},
      {"smiles": "C[C@H]1CN([C@@H](C)CO)C(=O)Cc2cc(NC(=O)Cc3ccccc3)ccc2O[C@H]1CN(C)Cc1ccc(Cl)c(Cl)c1", "cytotoxicity call": "active"},
      {"smiles": "COc1ccc(NC(=O)Nc2cccc3c2O[C@H](CN(C)C(=O)Nc2ccc(C(F)(F)F)cc2)[C@@H](C)CN([C@@H](C)CO)C3=O)cc1", "cytotoxicity call": "inactive"},
      {"smiles": "C[C@@H]1CCCCO[C@@H](CN(C)Cc2ccc(C(F)(F)F)cc2)[C@H](C)CN([C@@H](C)CO)C(=O)c2cc(NS(=O)(=O)c3ccccc3)ccc2O1", "cytotoxicity call": "active"},
      {"smiles": "O=C(C[C@@H]1CC[C@H]2[C@@H](COC[C@@H](O)CN2Cc2ccccc2F)O1)N[C@H]1CCN(Cc2ccccc2)C1", "cytotoxicity call": "inactive"},
      {"smiles": "COc1ccc(NC(=O)Nc2ccc3c(c2)C(=O)N([C@H](C)CO)C[C@H](C)[C@H](CN(C)Cc2ccc(Cl)c(Cl)c2)O3)cc1", "cytotoxicity call": "active"},
      {"smiles": "C[C@H]1CCCCO[C@H](CN(C)C(=O)C2CCCCC2)[C@@H](C)CN([C@@H](C)CO)C(=O)c2cc(NS(=O)(=O)c3ccc(F)cc3)ccc2O1", "cytotoxicity call": "inactive"},
      {"smiles": "C[C@@H]1CN([C@H](C)CO)C(=O)Cc2cc(NC(=O)c3ccncc3)ccc2O[C@H]1CN(C)Cc1ccc(Oc2ccccc2)cc1", "cytotoxicity call": "inactive"},
      {"smiles": "C[C@@H]1CN([C@H](C)CO)C(=O)c2cc(NC(=O)CCN3CCOCC3)ccc2O[C@@H]1CN(C)C(=O)Nc1ccccc1", "cytotoxicity call": "inactive"},
      {"smiles": "C[C@H](CO)N1C[C@H](C)[C@@H](CN(C)C(=O)Nc2ccccc2)Oc2ccc(NC(=O)CCN3CCOCC3)cc2CC1=O", "cytotoxicity call": "inactive"},
      {"smiles": "C[C@H]1CN([C@@H](C)CO)C(=O)CCCn2cc(nn2)CO[C@H]1CN(C)C(=O)Nc1cccc(Oc2ccccn2)c1", "cytotoxicity call": "inactive"},
      {"smiles": "C[C@@H]1CN([C@@H](C)CO)C(=O)c2cc(NC(=O)Nc3ccc(C(F)(F)F)cc3)ccc2O[C@@H](C)CCCCO[C@H]1CN(C)C(=O)Nc1cccc2ccccc12", "cytotoxicity call": "inactive"},
      {"smiles": "C#CCCCCCCCCCCC[C@H](O)C[C@H](O)COC(C)=O.C=CCCCCCCCCCCC[C@H](O)C[C@H](O)COC(C)=O", "cytotoxicity call": "inactive"},
      {"smiles": "O=C(O)c1ccc2[nH]cnc2n1", "cytotoxicity call": "inactive"},
      {"smiles": "COC(=O)[C@H](Cc1ccc(-n2cc(-c3cccc(/C=C/C(=O)NO)c3)nn2)cc1)N1CC2=C[C@H]([C@@H](O)Cc3ccccc3)n3c(=O)n(C)c(=O)n3[C@@H]2[C@@H](C2CC2)O1", "cytotoxicity call": "active"},
      {"smiles": "C[C@@H]1CN([C@@H](C)CO)C(=O)c2cccc(NC(=O)Nc3ccc(C(F)(F)F)cc3)c2O[C@@H]1CN(C)C(=O)Nc1ccccc1", "cytotoxicity call": "inactive"},
      {"smiles": "C[C@@H]1CN([C@@H](C)CO)C(=O)c2cc(NS(C)(=O)=O)ccc2O[C@H]1CN(C)Cc1ccc(C(F)(F)F)cc1", "cytotoxicity call": "inactive"},
      {"smiles": "Cn1c(=O)c(C(=O)NCCO)c(O)c2ccccc21", "cytotoxicity call": "inactive"},
      {"smiles": "C[C@H](CO)N1C[C@H](C)[C@H](CN(C)Cc2ccc(Cl)c(Cl)c2)Oc2ccc(NC(=O)Cc3cn(C)c4ccccc34)cc2CC1=O", "cytotoxicity call": "active"},
      {"smiles": "O=C(C1=C[C@@H](c2ccc(Br)cc2)C[C@@H](OCc2ccc(CO)cc2)O1)N1CCN(Cc2ccccc2)CC1", "cytotoxicity call": "inactive"},
      {"smiles": "C[C@H](O)C#Cc1cnc2c(c1)C(=O)N([C@H](C)CO)C[C@@H](C)[C@H](CN(C)Cc1cncnc1)O2", "cytotoxicity call": "inactive"},
      {"smiles": "C[C@@H]1CN([C@@H](C)CO)C(=O)c2cccc(NC(=O)c3ccncc3)c2O[C@@H]1CN(C)S(=O)(=O)c1cn(C)cn1", "cytotoxicity call": "inactive"},
      {"smiles": "C[C@H]1CN([C@@H](C)CO)C(=O)c2cc(NC(=O)Cn3cnnn3)ccc2O[C@H]1CN(C)S(=O)(=O)c1ccc(Cl)cc1", "cytotoxicity call": "inactive"},
      {"smiles": "C[C@H]1CCCCO[C@H](CN(C)S(C)(=O)=O)[C@@H](C)CN([C@@H](C)CO)C(=O)c2cc(NS(=O)(=O)c3cn(C)cn3)ccc2O1", "cytotoxicity call": "inactive"},
      {"smiles": "Clc1ccc(COC(Cn2ccnc2)c2ccc(Cl)cc2Cl)c(Cl)c1.O=[N+]([O-])O", "note": "(centres undefined)", "cytotoxicity call": "inactive"},
      {"smiles": "Cc1noc(C)c1S(=O)(=O)Nc1ccc2c(c1)C(=O)N([C@H](C)CO)C[C@H](C)[C@H](CN(C)C(=O)Nc1cccc3ccccc13)OCCCC[C@@H](C)O2", "cytotoxicity call": "inactive"},
      {"smiles": "C[C@@H]1CN([C@H](C)CO)C(=O)Cc2cc(NC(=O)C3CCCCC3)ccc2O[C@H]1CN(C)C(=O)Nc1cccc2ccccc12", "cytotoxicity call": "inactive"},
      {"smiles": "Cl.N=C(N)NC(=N)NCCc1ccccc1", "cytotoxicity call": "inactive"},
      {"smiles": "C[C@H]1CN([C@@H](C)CO)C(=O)c2cccc(NC(=O)Nc3ccc4c(c3)OCO4)c2O[C@@H]1CN(C)Cc1ccc(-c2ccccc2)cc1", "cytotoxicity call": "inactive"},
      {"smiles": "C[C@@H]1CN([C@H](C)CO)C(=O)Cc2cc(NC(=O)Nc3cccc4ccccc34)ccc2O[C@H]1CN(C)C(=O)Nc1ccc(F)cc1", "cytotoxicity call": "inactive"},
      {"smiles": "C#CCN1C(=O)N(C(=O)c2ccccc2)[C@@H]2c3ccccc3O[C@@]1(COCc1ccc(OC)cc1)[C@@H]2CO[Si](C)(C)C(C)(C)C", "cytotoxicity call": "inactive"},
      {"smiles": "O=C(C[C@@H]1CC=CC[C@H](NC(=O)OCC2c3ccccc3-c3ccccc32)C(=O)O[C@H](c2ccccc2)CNC1=O)N[C@H](CO)Cc1ccccc1", "cytotoxicity call": "inactive"},
      {"smiles": "C[C@@H]1CCCCO[C@@H](CN(C)CC2CC2)[C@@H](C)CN([C@H](C)CO)C(=O)c2cc(NC(=O)Nc3ccccc3)ccc2O1", "cytotoxicity call": "inactive"},
      {"smiles": "C[C@H](CO)N1C[C@H](C)[C@@H](CN(C)Cc2ccc(C(=O)O)cc2)OCCCC[C@H](C)Oc2ccc(NC(=O)Nc3cccc4ccccc34)cc2C1=O", "cytotoxicity call": "inactive"},
      {"smiles": "CN[C@@H]1[C@@H](O)[C@@H](O[C@@H]2[C@@H](O)[C@H](O[C@H]3OC(CN)=CC[C@H]3N)[C@@H](N)C[C@H]2N)OC[C@]1(C)O", "cytotoxicity call": "inactive"},
      {"smiles": "C[C@@H]1CN([C@H](C)CO)C(=O)c2cccc(NC(=O)Nc3cccc4ccccc34)c2O[C@H]1CN(C)C(=O)Nc1ccc(C(F)(F)F)cc1", "cytotoxicity call": "inactive"},
      {"smiles": "C[C@@H]1CN([C@@H](C)CO)C(=O)Cc2cc(NC(=O)CCC(F)(F)F)ccc2O[C@@H]1CN(C)S(=O)(=O)c1cn(C)cn1", "cytotoxicity call": "inactive"},
      {"smiles": "O=C(O)CCCN1C(=O)c2cccc3cccc(c23)C1=O", "cytotoxicity call": "inactive"},
      {"smiles": "C[C@@H]1CCCCO[C@H](CN(C)Cc2ccccc2)[C@H](C)CN([C@@H](C)CO)C(=O)c2cc(NC(=O)Nc3ccccc3)ccc2O1", "cytotoxicity call": "inactive"},
      {"smiles": "O=C(C[C@@H]1C=C[C@@H](NC(=O)Nc2ccc3c(c2)OCO3)[C@@H](CO)O1)NCCCN1CCOCC1", "cytotoxicity call": "inactive"},
      {"smiles": "C[C@H]1CN([C@@H](C)CO)C(=O)c2cccc(NC(=O)Nc3ccc4c(c3)OCO4)c2O[C@@H]1CN(C)Cc1ccc(C(F)(F)F)cc1", "cytotoxicity call": "inactive"},
      {"smiles": "C[C@@H]1CN([C@@H](C)CO)C(=O)c2cc(NC(=O)Nc3cccc4ccccc34)ccc2O[C@@H](C)CCCCO[C@H]1CN(C)C(=O)Nc1cccc2ccccc12", "cytotoxicity call": "inactive"},
      {"smiles": "C[C@@H]1CN([C@H](C)CO)C(=O)c2cc(NC(=O)Nc3cccc4ccccc34)ccc2O[C@@H](C)CCCCO[C@H]1CN(C)S(=O)(=O)c1ccccc1", "cytotoxicity call": "inactive"},
      {"smiles": "C[C@H](CO)N1C[C@H](C)[C@@H](CN(C)C(=O)Nc2cccc3ccccc23)Oc2ccc(NS(=O)(=O)c3ccc(F)cc3)cc2C1=O", "cytotoxicity call": "inactive"},
      {"smiles": "C[C@H]1CN([C@@H](C)CO)C(=O)c2cc(NC(=O)Cc3cn(C)c4ccccc34)ccc2O[C@@H]1CN(C)Cc1ccc(Cl)c(Cl)c1", "cytotoxicity call": "inactive"},
      {"smiles": "CCC(=C(CC)c1ccc(O)cc1)c1ccc(O)cc1", "cytotoxicity call": "active"},
      {"smiles": "C[C@H](CO)N1C[C@H](C)[C@H](CN(C)Cc2ccc(Oc3ccccc3)cc2)Oc2c(NC(=O)c3nc4ccccc4s3)cccc2C1=O", "cytotoxicity call": "inactive"},
      {"smiles": "C[C@@H]1CN([C@@H](C)CO)C(=O)Cc2cc(NC(=O)C3CC3)ccc2O[C@H]1CN(C)S(=O)(=O)c1cccs1", "cytotoxicity call": "inactive"},
      {"smiles": "C[C@H]1CN([C@@H](C)CO)C(=O)c2c(c3ccccc3n2C)-c2ccccc2CO[C@@H]1CN(C)Cc1cccc(O)c1", "cytotoxicity call": "inactive"},
      {"smiles": "COCC#Cc1ccc2c(c1)O[C@@H](CN(C)C(=O)CN(C)C)[C@H](C)CN([C@H](C)CO)S2(=O)=O", "cytotoxicity call": "inactive"},
      {"smiles": "C[C@@H]1CCCCO[C@@H](CN(C)Cc2ccc3c(c2)OCO3)[C@H](C)CN([C@H](C)CO)C(=O)c2cc(NC(=O)Nc3ccccc3)ccc2O1", "cytotoxicity call": "inactive"}
    ]}
  ]
}
